# According to publication PMC4336329 (PLoS ONE, 2015):
# In all, about 310,000 compounds went through this assay and about 14,000 (4.5%) showed an effect of 50% or more. The effect is printed as a negative number. The full list was thinned out, with strong results kept by preference.
# Target: human ether-à-go-go-related gene (hERG) potassium channel (human, UniProt Q12809)
# Test: primary screen, population patch clamp on CHO cells stably expressing hERG; higher = less effect of the substance
# 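Also: peak tail current of the secondary pulse compared with the same well before compound.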
# human ether-à-go-go-related gene (hERG) potassium channel, sequence (Q12809 whole entry, looked up): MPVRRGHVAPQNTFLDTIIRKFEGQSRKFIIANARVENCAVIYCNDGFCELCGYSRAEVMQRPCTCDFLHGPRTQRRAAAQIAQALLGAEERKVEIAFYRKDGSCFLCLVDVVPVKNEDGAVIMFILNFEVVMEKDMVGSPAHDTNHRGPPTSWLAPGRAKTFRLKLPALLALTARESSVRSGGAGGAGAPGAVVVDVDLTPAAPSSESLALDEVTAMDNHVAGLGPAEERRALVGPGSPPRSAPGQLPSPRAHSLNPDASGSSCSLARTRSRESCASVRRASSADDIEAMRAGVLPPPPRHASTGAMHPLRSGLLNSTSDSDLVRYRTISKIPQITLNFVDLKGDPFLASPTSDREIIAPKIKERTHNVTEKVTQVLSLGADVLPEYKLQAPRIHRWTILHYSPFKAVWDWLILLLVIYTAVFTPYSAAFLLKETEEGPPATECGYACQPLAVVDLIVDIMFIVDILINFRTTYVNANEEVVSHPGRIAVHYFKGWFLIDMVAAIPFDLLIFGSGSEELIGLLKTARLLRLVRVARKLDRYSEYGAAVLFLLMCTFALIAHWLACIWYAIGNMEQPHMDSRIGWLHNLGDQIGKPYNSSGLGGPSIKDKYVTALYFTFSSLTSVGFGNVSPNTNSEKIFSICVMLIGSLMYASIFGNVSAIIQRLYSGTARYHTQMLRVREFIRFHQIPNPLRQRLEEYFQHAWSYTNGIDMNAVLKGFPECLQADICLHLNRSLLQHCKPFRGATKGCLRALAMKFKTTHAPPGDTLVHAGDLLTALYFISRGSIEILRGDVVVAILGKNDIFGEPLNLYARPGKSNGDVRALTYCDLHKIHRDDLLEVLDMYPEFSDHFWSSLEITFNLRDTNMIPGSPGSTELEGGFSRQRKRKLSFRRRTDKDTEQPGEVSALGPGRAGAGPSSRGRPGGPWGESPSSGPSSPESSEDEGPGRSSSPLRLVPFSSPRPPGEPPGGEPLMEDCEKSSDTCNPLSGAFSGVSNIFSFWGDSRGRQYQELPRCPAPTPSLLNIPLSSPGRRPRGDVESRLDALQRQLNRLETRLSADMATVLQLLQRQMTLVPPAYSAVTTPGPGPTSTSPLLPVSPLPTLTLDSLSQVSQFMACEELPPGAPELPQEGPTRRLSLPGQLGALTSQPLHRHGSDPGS
row,SMILES,"hERG current change (%, negative = inhibition) at 10uM"
1,COCCCNC(=O)C1CCN(c2ccc(N3CCOCC3)nn2)CC1,10.1%
2,COc1cccc(CNCCO)c1OCc1ccc(Cl)cc1.Cl,-18%
3,CCCN1CCC(NC23CC4CC(CC(C4)C2)C3)CC1,22.1%
4,O=C(NCC1CCCO1)c1onc(CSc2cccc3ccccc23)c1C(=O)O (centres unmarked),14.4%
5,Cc1ccccc1NC(=O)CSc1nnnn1C,6.94%
6,CC(CC(=O)Nc1ccc(S(=O)(=O)N2CCOCC2)cc1)c1ccccc1 (centres unmarked),-4.25%
7,COc1ccccc1NC(=O)c1nnn(CC(=O)Nc2cc(C)cc(C)c2)c1N,17%
8,COc1ccc(CN2CCC(C(=O)c3ccc(Cl)cc3)CC2)cc1,-78.7%
9,O=S(=O)(NCC1(N2CCOCC2)CCCCC1)c1ccc(Cl)cc1C(F)(F)F,-0.581%
10,CO/N=C(\C(=O)O)c1csc(NN=C(C)C)n1,16.2%
11,CCOc1ccc(CCNC(=O)C2CCN(c3nn4c(=O)cc(C)nc4s3)CC2)cc1OCC,-8.23%
12,CC(NS(=O)(=O)OCC(Cl)(Cl)Cl)c1ccccc1 (centres unmarked),9.74%
13,CC(C)(C)c1ccc(C(=O)N2CCNC(=O)C2CC(=O)Nc2ccc(F)cc2)cc1 (centres unmarked),13.9%
14,CC(=O)N1CCc2cc(S(=O)(=O)CCC(=O)NCc3ccco3)ccc21,12.5%
15,CC(C)(C#N)Nn1cnnc1,17.1%
16,O=C(c1ccccc1OCc1ccc(Cl)cc1)N1CCN(c2ccccn2)CC1,-42.4%
17,Clc1ccc(CNCc2cccs2)cc1Cl,7.52%
18,Cc1ccc(CNC(=O)CSc2nc3ccsc3c(=O)n2NC(=O)c2ccccc2)cc1,-9.41%
19,O=C(O)Cc1ccc(NC(=O)c2cnccn2)cc1,26.1%
20,CN=C1c2cc3cc(OC)ccc3n2CCN1C.Cl,-53%
21,COc1ccccc1C(=O)Nc1ccnn1C1CCN(C(C)CSC)CC1 (centres unmarked),-67%
22,CCC1(C)Cc2c(sc3nnn(CC(=O)Nc4cccc5ccccc45)c(=O)c23)CO1 (centres unmarked),3.09%

row,SMILES,"hERG current change (%, negative = inhibition) at 10uM"
1,Cc1ccc(-n2cc(CN3CCN(Cc4nccn4C)CC3)c(-c3ccc(F)cc3)n2)cc1,-26.8%
2,O=C(COc1ccc(Cl)cc1)NCc1nnc2c3ccccc3c(-c3ccccc3)nn12,-66.9%
3,Cc1cc(C)nc(NC2=NCC(=O)N2CCc2c[nH]c3ccccc23)n1,-2.13%
4,Cn1c(CN2CCCCC2)nc2cc(NC(=O)c3cccs3)ccc21,-31.2%
5,O=C(NCCN1CCOCC1)c1ccc(CSCc2cccc(Cl)c2)o1,-43.7%
6,Cc1cc2c(N=NC(=O)C3CC3c3ccccc3)c(O)[nH]c2cc1Br (centres unmarked),0.687%
7,O=C(Nc1nc2ccccc2n1CCN1CCCC1)C1CCCCC1,-58.6%
8,O=C(CN1CCC(n2nnc3cc(F)ccc32)CC1)N1CCCc2ccccc21,-64.2%
9,CN1CCN(c2ccc(NC(=O)CSc3ccccc3)cc2F)CC1,-68.4%
10,Cc1ccc(S(=O)(=O)N(C)C)cc1NC(=O)c1ccncc1,4.33%
11,COc1ccc(SCC(=O)Nc2ccc(N3CCN(C)CC3)c(F)c2)cc1,-49.7%
12,COc1ccc(-c2c[n+]3c(n2-c2ccccc2)CCCCC3)cc1.[Br-],-18.6%
13,Cn1c(SCC(=O)N2CCN(c3ccccc3)CC2)nnc1-c1ccncc1,-19.5%
14,O=C(c1ccccc1)c1ccc(OCC(O)CN2CCOCC2)cc1 (centres unmarked),-10.8%
15,Cc1ccc(S(=O)(=O)N2CCC(C(=O)NC3CC3)CC2)cc1,-5.59%
16,O=C(NCCc1cccc(F)c1)/C(=C/c1cccnc1)NC(=O)c1ccccc1,-36.4%
17,CCOC(=O)N1CCN(c2c(N3CC=C(c4ccccc4)CC3)c(=O)c2=O)CC1,-51.9%
18,Cc1ccccc1C(OCC(O)CN1CCC(C(N)=O)CC1)c1ccccc1 (centres unmarked),-59.3%
19,COc1ccc(C2NC(=O)CCC2[N+](=O)[O-])cc1OC (centres unmarked),10.1%
20,COC(=O)CSc1[nH]c(=O)cc(C)c1C#N,19.9%
21,COc1ccc(N2CCN(S(=O)(=O)c3c(C)nc4sccn4c3=O)CC2)cc1,-9.86%
22,Cc1cccc(C(=O)N(CCc2ccccc2)Cc2ccccc2)c1[N+](=O)[O-],4.17%

row,SMILES,"hERG current change (%, negative = inhibition) at 10uM"
1,COc1ccc(C(=O)N2CCN(C3CCCCC3)CC2)c(OC)c1,-73.6%
2,O=C(Cc1cc(=O)[nH][nH]1)N/N=C/C=C/c1ccccc1,8.93%
3,CCCCC(NC(=O)Cc1c(C)c2cc3c(-c4ccccc4)coc3c(C)c2oc1=O)C(=O)O (centres unmarked),13.2%
4,CN(C)C(=O)N1CCNCC1.Cl,12.8%
5,Cc1ccc(S(=O)(=O)Nc2cccc(C(=O)NCC3(N4CCCCC4)CCCCC3)c2)cc1F,-82.6%
6,O=C(CSCc1cccc(Br)c1)NC1CC1,-6.25%
7,Br.COc1ccc(OCC(=O)NN2Cc3ccccc3C2=N)cc1,-18.1%
8,O=C(CN1CCN(S(=O)(=O)c2ccc(F)cc2)CC1)Nc1cccc(C(F)(F)F)c1,-55.5%
9,O=S(=O)(c1cccs1)N1CN(Cc2ccc(Cl)cc2)c2nc3ccccc3nc21,3.75%
10,Br.COC(=O)COc1ccc(C(=O)Cn2c(NCCCO)nc3ccccc32)cc1,-2.45%
11,NC(=O)c1nsc(C(=O)N(Cc2cccnc2)C(C(=O)NCc2ccc(F)cc2)c2ccc(O)cc2)c1N (centres unmarked),-1.96%
12,Cc1c(NP(=O)(C(C)(C)C)C(C)(C)C)c(=O)n(-c2ccccc2)n1C,26.4%
13,CCOc1ccc2oc(C(=O)N3CCN(Cc4ccccc4)CC3)c(C)c2c1,-18.4%
14,Cc1ccccc1-c1noc(-c2ccccc2C(=O)NCC2CCCO2)n1 (centres unmarked),-3.02%
15,CCC(OCC(O)CN1CCN(CCN2C(=O)c3cccc4cccc(c34)C2=O)CC1)c1ccccc1.Cl (centres unmarked),-58.4%
16,NC(=O)C1CCN(C(=O)Cc2ccsc2)CC1,-1.15%
17,COC(=O)CCCC1=CC2=C(c3ccccc3)C(=O)C(C)(OC(=O)C3CCCC3)C(=O)C2=CN1Cc1ccco1 (centres unmarked),-56.8%
18,CCC(C)(C)NC(=O)C(c1ccccn1)N(C(=O)c1csnn1)c1ccccc1 (centres unmarked),5.39%
19,CN(C)CCCNC(=O)c1cc(C(=O)C2CCCCC2)c[nH]1,-3.99%
20,CCOC(=O)C(CC(=O)Nc1nc(C(C)=O)c(C)s1)C(C)c1ccccc1 (centres unmarked),2.61%
21,O=C(c1ccco1)N1CCN(c2ccnc3cc(Cl)ccc23)CC1,-71.5%
22,CC(C)CCN1C(Nc2ccccc2)=NC[C@@H]1Cc1ccccc1,-47.9%

row,SMILES,"hERG current change (%, negative = inhibition) at 10uM"
1,Cc1cc(NC(=O)c2ccc(N3C(=O)C4C5C=CC(C5)C4C3=O)cc2)no1 (centres unmarked),8.53%
2,Cc1ccc(-n2nnnc2SCC(=O)c2c(N)n(C3CC3)c(=O)[nH]c2=O)c(C)c1,-4.23%
3,CC(C)OCCCNc1ncnc2c1[nH]c1ccc(F)cc12,-2.39%
4,CCN1CCN(c2oc(COc3ccc(-c4ccccc4)cc3)nc2C#N)CC1,-55.8%
5,Cc1cccc(Nc2nc(N)nc(CC(=O)CSc3ccc(Cl)cc3)n2)c1,4.27%
6,Cc1ccc(OCC(=O)Nc2ccc3c(c2)nc(CCN2CCC(C)CC2)n3C)cc1,-70.6%
7,COc1cccc(Cn2cc(C)cc(NC(=O)NCc3ccccc3)c2=O)c1,11.9%
8,COC(=O)c1ccc(NC(=O)CSc2nc(N)c(NC(=O)c3ccc(Br)o3)c(=O)[nH]2)cc1,20.8%
9,O=C(COc1ccccc1)Nc1nc(-c2cccs2)cs1,5.72%
10,Cn1c(N)c(C(=O)COC(=O)CC2CC3CCC2C3)c(=O)n(C)c1=O (centres unmarked),-64.4%
11,CCOC(=O)c1cc2sc(C)cc2n1CC(=O)N1CCN(C(=O)c2ccco2)CC1,-8.61%
12,O=C(Nc1ccc2nn(-c3ccccc3)nc2c1)c1ccco1,7.51%
13,COc1cc2nc(SCc3ccc(F)cc3)n(Cc3cccs3)c(=N)c2cc1OC,0.564%
14,Cc1ccc(CSCC(=O)Nc2ccc3c(c2)OCO3)cc1,-14.5%
15,Cc1nn(C(=O)c2cccc([N+](=O)[O-])c2)c(C)c1Sc1ccccc1,7.61%
16,COc1cccc(C(=O)Nc2cccc(NC(C)=O)c2)c1,-8.39%
17,N#Cc1c(C(F)(F)F)cc(-c2ccc(F)cc2)nc1SCC(=O)O,6.06%
18,OC(COc1ccc(OCc2ccccc2)cc1)CN1CCCCC1 (centres unmarked),-39.6%
19,COC(=O)c1ccccc1NC(=O)Nc1ccc(Cl)cn1,-3.82%
20,c1ccc(-c2cc3c(nn2)CCc2nonc2-3)cc1,0.384%
